Consider 94 compounds from ChEMBL document CHEMBL1156829.

The structures appear in SMILES notation. Whole data set: some 5,400 compounds, median “IFI” near 2, cut for the highest 2% near 22. For the sample, the highest values were picked, then their nearest neighbours and some compounds at random.

A short description of this test: NOVARTIS: Inhibition Frequency Index (IFI) - the number of HTS assays where a compound showed > 50% inhibition/induction, expressed as a percentage of the number of assays in which the compound was tested. The test is classed as functional.
`CCN1CCN(c2c(C(=O)c3ccccc3)cnc3cc(OC)c(OC)cc23)CC1` displayed an IFI of 2.22%.

The compound `CC(=O)N(Cc1ccc(F)cc1)C1=C(NCCc2ccccc2)C(=O)c2ccccc2C1=O` returned an IFI of 8.33%. For `CCN1/C(=C/c2sc3ccc(-c4ccccc4)cc3[n+]2CCO)C=Cc2cc(OC)ccc21` the value was 7.14%. In the case of `COc1ccc(S(=O)(=O)N=C2C=C(Nc3ccc(O)cc3)C(=O)c3ccccc32)cc1` it was 23.1%; in that of `CCN1/C(=C/c2ccc3ccccc3[n+]2CC)Sc2sc3ccccc3c21`, 18.3%; in that of `CCN(CC)c1ccc(C=NNC(=O)c2ccc(Nc3nc(-c4ccccc4)cs3)cc2)c(O)c1`, 27.3%. For `CCOC(=O)c1ccc(NCc2c(C)[nH]c(C(=O)OCC)c2C)cc1` the value was 0%; for `CC(=O)N(C1=C(N(C)C)C(=O)c2ccccc2C1=O)c1cc(C)cc(C)c1`, 15.4%; for `CCN1/C(=C/c2sc3ccc(OC)cc3[n+]2CC)C=Cc2cc(OC)ccc21`, 15.4%. In turn, `COc1ccc2cc(CNCCc3cccc(Cl)c3)c(N3CCC(=O)N(CCN(C)C)CC3)nc2c1` displayed an IFI of 9.73%. For `CCOc1cc(-c2nc3c(=O)n(C)c(=O)nc-3n(C)n2)ccc1OC(C)C` the value was 30.8%. For `CC[n+]1c(/C=C2\Sc3ccccc3N2CCO)ccc2cc(C)ccc21` the value was 6.35%; for `CC[C@@H](C(=O)[C@@H](C)C(O)[C@H](C)CCc1ccc(C)c(O)c1C(=O)O)C1O[C@](CC)(C2CC[C@](O)(CC)[C@H](C)O2)C[C@@H]1C` (some centres undefined), 9.84%; for `CC(=O)NC(CO)C(O)c1ccc([N+](=O)[O-])cc1` (centres undefined), 0%. In the case of `CCC(C)(C)c1ccc(Oc2ccc(NC(=O)c3ccc([N+](=O)[O-])o3)cc2)cc1` it was 15.2%; in that of `CCN1C=Cc2ccccc2/C1=C\c1ccc2ccccc2[n+]1CC`, 23.6%; in that of `CCCCNC(=O)c1nn(-c2ccc(OC)cc2)c(=O)c2ccccc12`, 2.35%. Consider `CCCCNC1=CC(=O)C(=O)c2ccccc21`, for which the IFI is 15.4%. In the case of `CCCCN(C)Cc1cc(-c2cccc(OC)n2)ccc1O` it was 3.42%; in that of `O=C(CN(CCN1CCOCC1)S(=O)(=O)c1ccccn1)N1CCN(C(c2ccccc2)c2ccccc2)CC1`, 0%. In the case of `CC[C@@H](C(=O)[C@@H](C)[C@@H](O)[C@H](C)CCc1ccc(C)c(O)c1C(=O)O)[C@H]1O[C@](CC)([C@H]2CC[C@](O)(CC)[C@@H](C)O2)C[C@@H]1C` it was 26.9%; in that of `C=CCC(=O)NC1CCN(CC(O)CN(Cc2ccccc2)S(=O)(=O)c2ccccc2)C1` (centres undefined), 2.91%. In the case of `CCN1/C(=C/c2[se]c3ccccc3[n+]2CC)C=Cc2cc(OC)ccc21` it was 19.6%; in that of `COc1ccc(C2(CNCC(O)c3cccc([N+](=O)[O-])c3)CCCC2)cc1OC` (centres undefined), 0%; in that of `O=C(Nc1c2ccccc2nc2ccccc12)c1cc(Cl)ccc1O`, 3.03%. `CCCOC(=O)C1=C(C)NC2=C(C(=O)CC(c3ccc(OC)c(OC)c3)C2)C1c1ccc(O)c(OCC)c1` (centres undefined): the IFI turned out to be 0%. For `Cc1ccc(CNC(=O)C2CNCC2c2ccc(C(F)(F)F)cc2)cc1` (centres undefined) the value was 2.82%; for `CCCC(=O)N1CCN(c2nc(Cc3ccccc3)c3c(c2C#N)CC(C)(C)OC3)CC1`, 4.54%.

In turn, `CCOC(=O)c1c(-c2ccc3c(c2)OCO3)[nH]c2cccc(OC)c2c1=O` registered an IFI of 0%. In the case of `COc1cccc(-c2ccc(O)c(CN(C)CC(O)c3ccccc3)c2)n1` (centres undefined) it was 2.56%; in that of `CC(=O)N(C)C1=C(N2CCCCCC2)C(=O)c2ccccc2C1=O`, 22.5%. In the case of `COc1ccc(CCNc2nc(NCCC3CCCN3C)ncc2C(=O)NCc2ccccc2)cc1OC` (centres undefined), the IFI worked out at 1.92%. For `Cc1nc([P+](c2ccccc2)(c2ccccc2)c2ccccc2)c(SCc2ccccc2)o1` the value was 21.6%; for `COc1ccc(C(=O)Nc2ccc(-c3nc4ccc(NC(=O)c5ccc(OC)cc5)cc4[nH]3)cc2)cc1`, 12.8%; for `CC(=O)N(C)C1=C(N2CCCC2)C(=O)c2ccccc2C1=O`, 0%. In the case of `COc1cc2c(OC3OCC(OC)C(OC)C3O)c3c(c(-c4ccc5c(c4)OCO5)c2cc1OC)C(=O)OC3` (centres undefined) it was 27.7%; in that of `Cc1ccc(C)c(S(=O)(=O)N=C2C=C(SCC(=O)O)C(=O)c3ccccc32)c1`, 6.25%. As for `CC(C)CN(C(C(=O)NC(CN1CCCC1)c1ccccc1)c1ccccc1)S(=O)(=O)c1ccccn1` (centres undefined), the IFI is 1.96%. For `O=C1N(c2ccccc2)C[C@@H]2C[C@@H](c3ccc4nonc4c3)N3CCC[C@@]123` the value was 7.69%; for `CC[n+]1c(C)cc2c([nH]c3ccccc32)c1C`, 3.03%.

For `CCN1/C(=C/c2sc3ccc(Br)cc3[n+]2CC)C=Cc2ccccc21`, the IFI was found to be 15.4%.

Regarding `CCC(c1nc2ccccc2c(=O)n1CC)N1CCN(C(=O)Nc2ccccc2C(F)(F)F)CC1` (centres undefined), the IFI came to 2.08%. In the case of `C=CC1(C)CC23CC(C(OC(=O)c4ccccc4)c4ccnc5ccccc45)N2CCC13` (centres undefined) it was 3.64%; in that of `CCOC(=O)c1cnc2cc(OCC(C)C)c(OCC(C)C)cc2c1O`, 0.649%; in that of `O=C(COc1ccccc1Cl)OCc1cc(=O)n2nc(C3CC3)sc2n1`, 0%.

With `Cc1ccc(Nc2nc3c(N)nnc(N)c3nc2Nc2ccc(C)cc2)cc1`, the IFI came to 2.98%.

For the compound `N#Cc1ccc(NC(=O)c2cc(Cl)ccc2O)cc1`, the IFI stood at 24.7%. In the case of `COc1ccc(C(=O)C[N+]2=C(C)c3ccc(C)n3CC2)cc1`, the IFI was 0%. In turn, `Nc1ccc(-c2cc(N)n(-c3ccc(Oc4ccccc4)c(S(=O)(=O)O)c3)n2)cc1` displayed an IFI of 1.83%. In the case of `CCN1/C(=C/C2=CC(=C/c3sc4ccccc4[n+]3CC)/CC(C)(C)C2)C=Cc2ccccc21` it was 9.43%. In the case of `CCN1/C(=C/c2ccc3ccccc3[n+]2CC)Sc2cc(NC(C)=O)ccc21` it was 8.33%; in that of `O=S(=O)(Nc1cc(Sc2nc[nH]n2)c(O)c2ccccc12)c1ccc(F)cc1`, 23.1%; in that of `CCN1C(=Cc2sc3ccc(Cl)cc3[n+]2CC)C=Cc2cc(OC)ccc21`, 15.4%. In the case of `CC(=O)N(Cc1ccc(F)cc1)C1=C(NCc2ccccc2)C(=O)c2ccccc2C1=O` it was 23.1%.

Compound `CCN(CC)S(=O)(=O)c1ccc(-c2csc(Nc3ccc(C)c(C)c3)n2)cc1` had an IFI of 4.71%. For `Cc1c(C(=O)NCCN2CCCC2)cnn1-c1ncc2c(n1)-c1ccccc1SC2` the value was 2.59%. `O=C(Nc1ccc(NC(=O)c2ccco2)cc1Cl)c1ccccc1` returned an IFI of 0%. As for `Cc1ccc(-c2cc(-c3cc(Cl)ccc3O)on2)cc1`, the IFI worked out at 0%. For `CC(=O)N(C1=C(N(C)C)C(=O)c2ccccc2C1=O)c1ccc(Cl)c(Cl)c1` the value was 7.69%; for `N=c1c2ccccc2nnn1-c1ccc(C(F)(F)F)cc1`, 2.53%; for `NCC(c1ccc(F)cc1)c1ccc(F)cc1`, 0%. The compound `CC(=O)N(C1=C(N(C)C)C(=O)c2ccccc2C1=O)c1ccc(F)cc1` registered an IFI of 31.1%.

The compound `CC(=O)NCCc1ccc(O)cc1` showed an IFI of 1.48%. For `C=CCSc1nc2sc3c(c2c(=O)n1-c1ccccc1)CCN(C)C3` the value was 7.55%; for `CCOc1ccc(S(=O)(=O)N=C2C=C(Nc3ccc(O)cc3)C(=O)c3ccccc32)cc1`, 15.4%; for `S=C(NN=Cc1ccccn1)NC1CC2CC1C1C=CCC21` (centres undefined), 32.5%.

In turn, `O=c1cc[nH]c2cc(N3CCCCCC3)c(F)cc12` showed an IFI of 0%.

As to `NCCC(=O)N1CC(c2ccccc2)c2ccccc2C1CN1CCCCC1` (centres undefined), the IFI was 4.22%. For `CC(C)CNCc1cc(-c2ccc(F)cc2)ccc1O`, the IFI is 0.98%.

`CCN1C(=Cc2sc3ccc(OC)cc3[n+]2CC)C=Cc2ccccc21` had an IFI of 25%. In the case of `CCN(CC)CCNc1nc(/C=C/c2ccc(Cl)cc2)nc2cc3ccccc3cc12` it was 8.77%; in that of `CC[n+]1c(/C=C2\Sc3ccc(OC)cc3N2C)ccc2cc(C)ccc21`, 14.3%; in that of `COc1ccc(Nc2nc(NN=Cc3cccc([N+](=O)[O-])c3OC)nc(Nc3ccc([N+](=O)[O-])cc3)n2)cc1`, 6.49%. For `CCN1/C(=C/c2sc3ccccc3[n+]2CC)Sc2ccccc21` the value was 21.9%. For `CC1=C(C(=O)Nc2ccccn2)C(c2ccc(O)cc2)n2ncnc2N1` (centres undefined) the value was 0%; for `C=CC[n+]1c(C=C2C=CN(C)C=C2)sc2ccccc21`, 15.4%; for `COCCOC(=O)C1=C(C)NC2=C(C(=O)CC(c3ccc(OC)c(OC)c3)C2)C1c1ccccc1Cl` (centres undefined), 2.33%.

The compound `Clc1ccccc1-c1nc([P+](c2ccccc2)(c2ccccc2)c2ccccc2)c(N2CCOCC2)o1` registered an IFI of 25.9%.

`Cc1ccccc1CN1CCN(C/C=C/c2ccccc2)CCC1=O` registered an IFI of 0.962%. `CC[n+]1c(/C=C2\Sc3oc4ccccc4c3N2C)ccc2cc(C)ccc21` returned an IFI of 26.1%. For `CCN1/C(=C\c2sc3ccc(O)cc3[n+]2CC)C=Cc2ccccc21` the value was 23.1%. For `Cn1c2ccccc2c2nnc(NN=Cc3ccccn3)nc21` the value was 15.4%.

`CCN1CCN(c2cc(C)c3cc(NC(=O)c4ccc(F)c([N+](=O)[O-])c4)ccc3n2)CC1`: the IFI stood at 6.67%. For `COC(=O)c1sc2nc(CN3CCC(C)CC3)ccc2c1NC(=O)c1ccc(C)s1` the value was 1.74%.

Regarding `CCOc1ccc(-c2nc(NC(=O)CS(=O)(=O)c3ccccc3)sc2C)cc1`, the IFI turned out to be 0%. In the case of `COc1ccc2[nH]c(=O)c(CN(C(=S)Nc3ccccc3OC)C3CCCC3)cc2c1` it was 2.17%; in that of `Cc1ccc2nc(-c3ccc(O)cc3)oc2c1`, 7.14%. In the case of `CC(=O)N(C1=C(N2CCOCC2)C(=O)c2ccccc2C1=O)c1ccc(F)cc1` it was 24.7%. Turning to `Nc1ccc(-c2nc3cc(Oc4ccc5[nH]c(-c6ccc(N)cc6)nc5c4)ccc3[nH]2)cc1`, the IFI came out at 15.4%. For `CC1CCC(C(C)C)C(OC(=O)Cn2c(-c3ccccc3)[n+](C)c3ccccc32)C1` (centres undefined) the value was 13.1%; for `CCCc1c(C)nc2ccc(Br)cc2c1O`, 3.03%. Consider `Cc1onc(-c2ccccc2)c1C(=O)N1CCC(CNc2c(-c3ccc(F)cc3)nc3ccccn23)CC1`, for which the IFI amounted to 5.56%.

Take `CCOC(=O)c1c(C)n(-c2ccccc2)c2ccc(O)cc12`: the IFI was determined as 2.54%. In the case of `Nc1nc(N)c2c(OCc3ccc(C(F)(F)F)cc3)cccc2n1` it was 7.63%.
